# Compounds without any hit were thinned out: in the full panel of roughly 79,000, 15% have a hit. Active and inactive are the calls of the source. No stated cut-off is given here; in the data, active means growth inhibition above about 70%; inactive means the rest.
# Assay: NCI Yeast Anticancer Drug Screen. Data for the rad50 strain (AID 155);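 further: 0% = growth of vehicle-only cultures of the same strain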
# Settings: S. cerevisiae rad50 strain growth inhibition; at 50.0 µM (retest, dose inferred, filed as 5.0); hits give high values
# Method in brief: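 Vehicle-treated cultures provide the reference for the growth inhibition reported for compound-exposed, repair-deficient yeast.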
row,Compound,growth inhibition
1,CC12CCC(=O)C=C1CCC1C2CCC2(C)C(O[Si](C)(C)OC3CCC4C5CCC6=CC(=O)CCC6(C)C5CCC34C)CCC12 (stereo not given),44% (inactive)
2,CC1=C[C@H]2O[C@H]3C[C@H]4OC(=O)/C=C\C=C\C(=O)OCC[C@@H](C)[C@H](O)C(=O)OC[C@@]2(CC1)[C@@]4(C)[C@]31CO1,99% (active)
3,CCCCCCCC[As](C)(=O)O,-121% (inactive)
4,OC1C2[C@@H](O)CCCN2C[C@@H](O)[C@H]1O (stereo not given in full),21% (inactive)
5,COC1(O[C@H]2CC[C@H]3[C@@H]4CCC5=CC(=O)CC[C@]5(C)[C@H]4CC[C@]23C)CCCCC1,-8% (inactive)
6,O=[N+]([O-])c1ccc(CS(=O)(=O)C(Cl)(Cl)Cl)o1,99% (active)
7,CC([CH2][Hg][Cl])c1ccccc1 (stereo not given),99% (active)
8,CC(C)CC[CH2][Pb]([CH2]CCC(C)C)([CH2]CCC(C)C)[O]C(=O)C(Cl)(Cl)Cl,98% (active)
9,COC1OC(OC)[CH]([Hg][Cl])C1OC (stereo not given),99% (active)
10,S=C=[N][Sn]([N]=C=S)([c]1ccccc1)[c]1ccccc1.c1ccc2nc(-c3ccc4ccccc4n3)ccc2c1,98% (active)
11,CSCCC([NH-])C(=O)O.CSCCC([NH-])C(=O)O.[Zn+2] (stereo not given),1% (inactive)
12,C[PH+](C)C.C[PH+](C)C.[Au],70% (active)
13,O=C(O)C(Br)C(Br)C(=O)O.[Ag] (stereo not given),99% (active)
14,CCC1CN1P(=O)(Oc1ccccc1)N1CC1CC (stereo not given),15% (inactive)
15,CCCCCc1cc(O)c(CCCC)c(O)c1,87% (active)
16,N#CC(Cl)(Cl)CCl,41% (inactive)
17,O=C(Cc1c2ccccc2cc2c1ccc1ccccc12)N(CCCl)CCCl,94% (active)
18,CC[C@@]1(O)C(=O)OCc2c1cc1n(c2=O)Cc2cc3c(OC)cccc3nc2-1,92% (active)
19,CCOC(=O)NP(=O)(NNc1ccccc1)NNc1ccccc1,98% (active)
20,C=C1C(=O)O[C@@H]2C[C@@H](C)[C@@H]3C=CC(=O)[C@@]3(C)[C@@H](O)[C@H]12,16% (inactive)

row,Compound,growth inhibition
1,O=C(O)C(F)(F)F.[Ag],98% (active)
2,O=C(CBr)Nc1ccccc1,99% (active)
3,C1=C[N-]c2c3c(ccc2=C1)=CC=C[N-]3.C1=C[N-]c2c3c(ccc2=C1)=CC=C[N-]3.F[P-](F)(F)(F)(F)F.[Cu+2],98% (active)
4,O=[N+]([O-])/C=C/c1ccccc1Cl,98% (active)
5,CCOP(=S)(OCC)SSSP(=S)(OCC)OCC,71% (active)
6,CCOC(=O)c1ccc(N=Cc2ccc(N(CCCl)CCCl)cc2C)cc1,15% (inactive)
7,COc1ccc2c(c1)CCC(N1CCCC(=O)C1)C2 (stereo not given),11% (inactive)
8,CCCCCCC(=O)[O][Hg][c]1ccccc1,99% (active)
9,CCC[CH2][Sn]1([CH2]CCC)[O]C(=O)c2cccnc2[S]1,95% (active)
10,C[AsH](C)CC[AsH](C)C.C[AsH](C)CC[AsH](C)C.C[AsH](C)CC[AsH](C)C.[Ni],98% (active)
11,O=c1[nH]c2ccccc2n1C1CCN(CCCC(c2ccc(F)cc2)c2ccc(F)cc2)CC1,34% (inactive)
12,O=[C-]c1ccccc1[C-]=O.[Pd+2].c1ccc([PH+](c2ccccc2)c2ccccc2)cc1.c1ccc([PH+](c2ccccc2)c2ccccc2)cc1,44% (inactive)
13,c1ccc(C(c2ccccc2)c2cccnc2)cc1,97% (active)
14,C#CC[As+](c1ccccc1)(c1ccccc1)c1ccccc1,98% (active)
15,CC[CH2][Pb]([CH2]CC)([CH2]CC)[O]C(C)=O,79% (active)
16,CC[PH+](CC)CC.[Cl][Au],98% (active)
17,CN(C)[PH+](N(C)C)N(C)C.CN(C)[PH+](N(C)C)N(C)C.[C-]#[O+].[C-]#[O+].[C-]#[O+].[C-]#[O+].[C-]#[O+].[C-]#[O+].[Co].[Co].[Hg],16% (inactive)
18,CC1=C(N2CC2)C(=O)c2nc3n(c2C1=O)CCC3OC(=O)CCl (stereo not given),61% (inactive)
19,[N-]=[N+]=Nc1c([N+](=O)[O-])c(=O)n2c3c(cccc13)CCC2,98% (active)
20,CCC[CH2][Sn]1([CH2]CCC)[O]CC(CN2CCCCC2)[O]1 (stereo not given),94% (active)
